The supplement of paper PMC11732987, “Enantioselective OTUD7B fragment discovery through chemoproteomics screening and high-throughput optimisation” (Communications Chemistry, 2025)

Legend:
Experiment in all cases: log2 ratio of Biotin-Ahx-Ub-VS probe labelling (fragment/DMSO); higher = less target engagement (more negative = stronger competition), active = hit call of the paper (q ≤ 0.05, log2 ratio ≤ -1)
Settings in all cases: compound concentration: 200 uM; treatment time: 3 h
[1] = biological target: T1, USP42 (UniProt Q9H9J4)
T1 sequence (whole entry): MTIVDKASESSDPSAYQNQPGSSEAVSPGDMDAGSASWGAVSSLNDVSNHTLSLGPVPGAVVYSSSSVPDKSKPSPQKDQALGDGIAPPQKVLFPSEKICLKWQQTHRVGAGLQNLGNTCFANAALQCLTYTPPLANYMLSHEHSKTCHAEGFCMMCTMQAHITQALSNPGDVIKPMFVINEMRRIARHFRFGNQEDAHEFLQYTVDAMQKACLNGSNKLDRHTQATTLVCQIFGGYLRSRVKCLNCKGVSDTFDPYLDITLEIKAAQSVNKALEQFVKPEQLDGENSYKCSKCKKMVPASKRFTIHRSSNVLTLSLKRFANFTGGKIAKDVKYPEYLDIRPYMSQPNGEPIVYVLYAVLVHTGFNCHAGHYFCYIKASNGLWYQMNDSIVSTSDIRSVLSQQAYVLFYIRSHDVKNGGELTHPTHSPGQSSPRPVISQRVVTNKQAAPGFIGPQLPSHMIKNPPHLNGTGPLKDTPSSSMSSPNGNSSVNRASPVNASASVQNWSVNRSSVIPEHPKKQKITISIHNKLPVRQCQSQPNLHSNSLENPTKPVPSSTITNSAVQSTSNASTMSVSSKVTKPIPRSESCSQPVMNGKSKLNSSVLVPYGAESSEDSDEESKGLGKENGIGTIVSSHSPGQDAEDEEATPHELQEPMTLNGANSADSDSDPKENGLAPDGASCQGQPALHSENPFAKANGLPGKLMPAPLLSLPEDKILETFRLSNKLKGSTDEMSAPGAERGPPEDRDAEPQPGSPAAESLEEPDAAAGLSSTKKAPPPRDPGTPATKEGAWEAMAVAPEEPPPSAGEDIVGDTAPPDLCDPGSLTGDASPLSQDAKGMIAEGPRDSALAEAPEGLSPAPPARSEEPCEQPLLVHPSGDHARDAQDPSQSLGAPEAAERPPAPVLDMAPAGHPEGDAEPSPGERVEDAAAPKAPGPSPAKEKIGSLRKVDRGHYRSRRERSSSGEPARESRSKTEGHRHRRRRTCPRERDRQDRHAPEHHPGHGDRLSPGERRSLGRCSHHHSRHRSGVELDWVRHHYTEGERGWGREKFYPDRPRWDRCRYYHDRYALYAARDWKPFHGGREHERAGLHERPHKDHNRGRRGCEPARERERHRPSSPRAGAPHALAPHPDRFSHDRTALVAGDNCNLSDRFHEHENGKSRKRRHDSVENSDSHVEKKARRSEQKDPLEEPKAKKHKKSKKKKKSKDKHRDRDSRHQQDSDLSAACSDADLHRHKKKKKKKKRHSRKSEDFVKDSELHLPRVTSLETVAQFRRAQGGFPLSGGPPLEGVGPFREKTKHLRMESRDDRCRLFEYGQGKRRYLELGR
Outline: (§1)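 HEK293T lysate, 495 µg per sample in Tris/CHAPS/IGEPAL buffer with protease inhibitors, was treated in triplicate with fragment at 200 µM or vehicle for 3 h and then with Biotin-Ahx-Ub-VS at 0.5 µM final for 1 h. Labelled DUBs were NeutrAvidin-enriched, digested with LysC and trypsin, and run by diaPASEF LC-MS/MS. Spectronaut label-free quantities were global-median-normalised, and values are average log2 fragment/vehicle ratios by unpaired t-test on proteins with ≥2 unique peptides.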

[2] = biological target: USP46 (UniProt P62068)
USP46, sequence (P62068 whole entry): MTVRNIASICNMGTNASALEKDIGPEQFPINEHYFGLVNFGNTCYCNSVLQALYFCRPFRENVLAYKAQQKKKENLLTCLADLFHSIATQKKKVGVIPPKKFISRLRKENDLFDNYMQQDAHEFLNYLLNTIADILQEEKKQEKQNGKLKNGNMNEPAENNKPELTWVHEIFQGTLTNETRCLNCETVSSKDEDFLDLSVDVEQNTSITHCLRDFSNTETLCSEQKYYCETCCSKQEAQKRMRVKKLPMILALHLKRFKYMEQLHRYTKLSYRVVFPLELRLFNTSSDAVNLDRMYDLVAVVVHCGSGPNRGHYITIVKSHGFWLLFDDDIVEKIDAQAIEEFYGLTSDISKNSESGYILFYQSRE
Outline: as §1

[3] = biological target: T2, USP47 (UniProt Q96K76)
T2 sequence (whole entry): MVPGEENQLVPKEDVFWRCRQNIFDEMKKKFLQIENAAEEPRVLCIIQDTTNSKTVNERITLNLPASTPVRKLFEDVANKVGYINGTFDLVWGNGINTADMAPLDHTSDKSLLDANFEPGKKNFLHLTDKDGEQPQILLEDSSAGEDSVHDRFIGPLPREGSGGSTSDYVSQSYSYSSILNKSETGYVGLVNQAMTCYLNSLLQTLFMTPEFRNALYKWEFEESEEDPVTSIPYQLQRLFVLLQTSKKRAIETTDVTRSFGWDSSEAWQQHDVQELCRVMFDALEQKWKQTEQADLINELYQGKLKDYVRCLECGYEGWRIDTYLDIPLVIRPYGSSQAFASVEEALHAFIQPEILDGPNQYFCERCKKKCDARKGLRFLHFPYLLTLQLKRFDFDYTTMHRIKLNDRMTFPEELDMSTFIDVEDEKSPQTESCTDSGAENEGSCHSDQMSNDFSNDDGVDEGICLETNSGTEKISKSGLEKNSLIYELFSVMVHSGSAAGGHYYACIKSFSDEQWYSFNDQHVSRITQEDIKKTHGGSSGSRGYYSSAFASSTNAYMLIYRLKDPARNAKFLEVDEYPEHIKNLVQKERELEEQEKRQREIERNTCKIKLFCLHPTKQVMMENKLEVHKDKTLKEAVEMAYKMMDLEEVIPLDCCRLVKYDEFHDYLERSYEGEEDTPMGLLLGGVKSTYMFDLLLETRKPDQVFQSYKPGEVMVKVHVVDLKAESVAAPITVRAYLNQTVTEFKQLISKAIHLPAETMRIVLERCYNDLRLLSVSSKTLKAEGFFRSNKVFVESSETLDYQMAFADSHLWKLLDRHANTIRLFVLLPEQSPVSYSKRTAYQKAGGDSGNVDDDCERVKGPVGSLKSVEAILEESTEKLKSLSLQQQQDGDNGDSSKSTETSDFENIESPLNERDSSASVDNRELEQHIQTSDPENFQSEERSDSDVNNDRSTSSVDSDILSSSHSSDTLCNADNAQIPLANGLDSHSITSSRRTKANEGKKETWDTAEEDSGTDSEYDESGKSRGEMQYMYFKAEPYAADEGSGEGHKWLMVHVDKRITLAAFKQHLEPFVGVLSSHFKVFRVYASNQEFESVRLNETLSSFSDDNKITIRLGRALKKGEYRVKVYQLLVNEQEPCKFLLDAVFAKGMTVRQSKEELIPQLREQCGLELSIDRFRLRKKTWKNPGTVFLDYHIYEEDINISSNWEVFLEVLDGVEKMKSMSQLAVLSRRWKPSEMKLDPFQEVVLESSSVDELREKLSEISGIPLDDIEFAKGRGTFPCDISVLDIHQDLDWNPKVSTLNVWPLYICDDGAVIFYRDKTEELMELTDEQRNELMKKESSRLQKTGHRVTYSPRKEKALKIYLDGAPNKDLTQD
Outline: as §1

[4] = biological target: T3, USP48 (UniProt Q86UV5)
T3 sequence (whole entry): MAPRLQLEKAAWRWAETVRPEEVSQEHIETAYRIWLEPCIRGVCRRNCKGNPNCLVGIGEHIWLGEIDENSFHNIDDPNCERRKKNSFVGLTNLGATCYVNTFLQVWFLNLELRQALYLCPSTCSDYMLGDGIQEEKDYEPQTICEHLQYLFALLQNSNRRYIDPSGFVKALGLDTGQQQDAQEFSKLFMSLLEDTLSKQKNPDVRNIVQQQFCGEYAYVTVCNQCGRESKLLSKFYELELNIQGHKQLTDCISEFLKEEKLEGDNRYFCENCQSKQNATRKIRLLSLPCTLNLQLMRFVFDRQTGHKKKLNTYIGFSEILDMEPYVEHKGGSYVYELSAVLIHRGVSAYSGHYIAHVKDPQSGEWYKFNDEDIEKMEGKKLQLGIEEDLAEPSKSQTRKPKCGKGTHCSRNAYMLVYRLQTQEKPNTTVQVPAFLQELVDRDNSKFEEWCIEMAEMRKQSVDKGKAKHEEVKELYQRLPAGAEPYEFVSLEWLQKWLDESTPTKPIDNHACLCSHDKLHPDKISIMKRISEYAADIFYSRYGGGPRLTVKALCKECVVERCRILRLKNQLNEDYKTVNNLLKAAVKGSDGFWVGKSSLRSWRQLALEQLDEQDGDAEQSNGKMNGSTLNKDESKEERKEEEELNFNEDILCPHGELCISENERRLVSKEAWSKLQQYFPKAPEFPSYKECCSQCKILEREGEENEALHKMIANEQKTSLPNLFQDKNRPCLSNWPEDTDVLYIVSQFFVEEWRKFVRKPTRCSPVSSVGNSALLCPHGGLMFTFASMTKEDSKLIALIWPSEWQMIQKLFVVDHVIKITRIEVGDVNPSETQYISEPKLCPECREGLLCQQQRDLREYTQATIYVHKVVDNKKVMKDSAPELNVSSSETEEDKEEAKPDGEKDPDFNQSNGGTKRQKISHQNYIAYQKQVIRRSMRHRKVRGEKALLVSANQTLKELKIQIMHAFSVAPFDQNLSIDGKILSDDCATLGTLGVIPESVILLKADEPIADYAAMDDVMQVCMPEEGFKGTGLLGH
Outline: as §1

[5] = biological target: T4, USP5 (UniProt P45974)
T4 sequence (whole entry): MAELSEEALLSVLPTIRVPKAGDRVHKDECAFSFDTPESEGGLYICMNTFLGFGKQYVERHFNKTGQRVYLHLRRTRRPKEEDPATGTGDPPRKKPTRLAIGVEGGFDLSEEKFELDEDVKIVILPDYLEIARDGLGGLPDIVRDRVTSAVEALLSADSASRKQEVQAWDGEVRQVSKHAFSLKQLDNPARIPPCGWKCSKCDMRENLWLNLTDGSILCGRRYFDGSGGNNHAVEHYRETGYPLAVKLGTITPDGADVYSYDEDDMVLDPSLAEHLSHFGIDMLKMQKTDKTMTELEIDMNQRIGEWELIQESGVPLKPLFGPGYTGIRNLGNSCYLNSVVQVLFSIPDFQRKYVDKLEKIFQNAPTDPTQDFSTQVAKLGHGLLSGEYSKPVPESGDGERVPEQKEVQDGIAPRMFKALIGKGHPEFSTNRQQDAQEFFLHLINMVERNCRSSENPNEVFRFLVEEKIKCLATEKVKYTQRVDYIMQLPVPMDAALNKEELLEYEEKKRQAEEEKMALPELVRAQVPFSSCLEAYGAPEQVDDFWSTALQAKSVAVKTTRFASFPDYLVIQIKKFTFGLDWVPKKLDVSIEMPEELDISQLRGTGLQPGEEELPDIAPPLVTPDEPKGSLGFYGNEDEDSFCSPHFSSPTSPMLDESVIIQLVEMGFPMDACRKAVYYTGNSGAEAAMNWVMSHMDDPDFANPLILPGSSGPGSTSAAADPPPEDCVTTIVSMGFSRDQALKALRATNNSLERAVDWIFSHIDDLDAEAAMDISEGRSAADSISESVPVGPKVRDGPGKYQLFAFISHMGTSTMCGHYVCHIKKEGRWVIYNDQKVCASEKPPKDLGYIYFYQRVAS
Outline: as §1

[6] = biological target: USP54 (UniProt Q70EL1)
USP54, sequence (Q70EL1 whole entry): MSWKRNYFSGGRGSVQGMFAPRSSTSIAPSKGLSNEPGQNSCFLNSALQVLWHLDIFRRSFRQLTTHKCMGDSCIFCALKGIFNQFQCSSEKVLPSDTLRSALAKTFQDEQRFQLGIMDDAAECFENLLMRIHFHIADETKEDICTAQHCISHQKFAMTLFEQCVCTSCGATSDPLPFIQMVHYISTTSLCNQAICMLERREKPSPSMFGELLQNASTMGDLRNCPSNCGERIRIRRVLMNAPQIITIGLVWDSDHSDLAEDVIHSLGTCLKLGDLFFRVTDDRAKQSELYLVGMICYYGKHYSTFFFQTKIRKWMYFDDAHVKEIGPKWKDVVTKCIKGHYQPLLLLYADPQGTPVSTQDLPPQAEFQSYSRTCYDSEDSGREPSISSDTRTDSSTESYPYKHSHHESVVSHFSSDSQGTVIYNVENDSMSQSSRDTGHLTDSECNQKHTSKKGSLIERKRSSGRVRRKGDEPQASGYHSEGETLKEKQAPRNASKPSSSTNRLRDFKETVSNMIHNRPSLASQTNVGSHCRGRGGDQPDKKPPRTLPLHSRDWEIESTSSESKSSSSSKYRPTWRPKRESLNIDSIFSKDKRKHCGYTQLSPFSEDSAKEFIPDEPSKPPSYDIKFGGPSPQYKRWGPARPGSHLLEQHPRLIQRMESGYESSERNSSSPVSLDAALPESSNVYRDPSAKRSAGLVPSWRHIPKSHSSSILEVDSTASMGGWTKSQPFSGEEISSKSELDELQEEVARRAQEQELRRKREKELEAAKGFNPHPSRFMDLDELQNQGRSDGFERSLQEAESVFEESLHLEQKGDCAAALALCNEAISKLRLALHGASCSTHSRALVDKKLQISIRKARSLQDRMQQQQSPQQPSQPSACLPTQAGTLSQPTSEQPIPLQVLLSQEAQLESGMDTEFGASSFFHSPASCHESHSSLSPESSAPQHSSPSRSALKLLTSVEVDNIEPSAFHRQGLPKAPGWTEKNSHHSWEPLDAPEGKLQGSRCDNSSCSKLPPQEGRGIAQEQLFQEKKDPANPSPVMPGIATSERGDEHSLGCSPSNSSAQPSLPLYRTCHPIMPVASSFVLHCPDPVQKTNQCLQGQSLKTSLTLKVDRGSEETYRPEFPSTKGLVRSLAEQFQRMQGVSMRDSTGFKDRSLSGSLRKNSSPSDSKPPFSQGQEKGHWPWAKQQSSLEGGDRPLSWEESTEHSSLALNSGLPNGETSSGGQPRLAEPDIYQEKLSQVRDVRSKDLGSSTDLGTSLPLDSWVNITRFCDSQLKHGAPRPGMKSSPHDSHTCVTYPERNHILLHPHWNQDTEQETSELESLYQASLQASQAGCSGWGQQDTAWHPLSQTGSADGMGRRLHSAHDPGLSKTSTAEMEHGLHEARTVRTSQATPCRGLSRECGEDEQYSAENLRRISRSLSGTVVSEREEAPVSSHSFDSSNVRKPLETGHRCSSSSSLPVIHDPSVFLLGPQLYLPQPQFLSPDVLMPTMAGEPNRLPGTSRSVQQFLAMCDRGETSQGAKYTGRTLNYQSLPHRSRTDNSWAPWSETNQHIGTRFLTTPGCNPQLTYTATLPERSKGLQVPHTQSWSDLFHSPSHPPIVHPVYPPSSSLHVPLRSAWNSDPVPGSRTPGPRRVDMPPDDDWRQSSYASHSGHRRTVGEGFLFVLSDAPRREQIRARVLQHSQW
Outline: as §1

[7] = biological target: USP7 (UniProt Q93009)
Outline: as §1

[8] = biological target: T5, USP8 (UniProt P40818)
T5 sequence (whole entry): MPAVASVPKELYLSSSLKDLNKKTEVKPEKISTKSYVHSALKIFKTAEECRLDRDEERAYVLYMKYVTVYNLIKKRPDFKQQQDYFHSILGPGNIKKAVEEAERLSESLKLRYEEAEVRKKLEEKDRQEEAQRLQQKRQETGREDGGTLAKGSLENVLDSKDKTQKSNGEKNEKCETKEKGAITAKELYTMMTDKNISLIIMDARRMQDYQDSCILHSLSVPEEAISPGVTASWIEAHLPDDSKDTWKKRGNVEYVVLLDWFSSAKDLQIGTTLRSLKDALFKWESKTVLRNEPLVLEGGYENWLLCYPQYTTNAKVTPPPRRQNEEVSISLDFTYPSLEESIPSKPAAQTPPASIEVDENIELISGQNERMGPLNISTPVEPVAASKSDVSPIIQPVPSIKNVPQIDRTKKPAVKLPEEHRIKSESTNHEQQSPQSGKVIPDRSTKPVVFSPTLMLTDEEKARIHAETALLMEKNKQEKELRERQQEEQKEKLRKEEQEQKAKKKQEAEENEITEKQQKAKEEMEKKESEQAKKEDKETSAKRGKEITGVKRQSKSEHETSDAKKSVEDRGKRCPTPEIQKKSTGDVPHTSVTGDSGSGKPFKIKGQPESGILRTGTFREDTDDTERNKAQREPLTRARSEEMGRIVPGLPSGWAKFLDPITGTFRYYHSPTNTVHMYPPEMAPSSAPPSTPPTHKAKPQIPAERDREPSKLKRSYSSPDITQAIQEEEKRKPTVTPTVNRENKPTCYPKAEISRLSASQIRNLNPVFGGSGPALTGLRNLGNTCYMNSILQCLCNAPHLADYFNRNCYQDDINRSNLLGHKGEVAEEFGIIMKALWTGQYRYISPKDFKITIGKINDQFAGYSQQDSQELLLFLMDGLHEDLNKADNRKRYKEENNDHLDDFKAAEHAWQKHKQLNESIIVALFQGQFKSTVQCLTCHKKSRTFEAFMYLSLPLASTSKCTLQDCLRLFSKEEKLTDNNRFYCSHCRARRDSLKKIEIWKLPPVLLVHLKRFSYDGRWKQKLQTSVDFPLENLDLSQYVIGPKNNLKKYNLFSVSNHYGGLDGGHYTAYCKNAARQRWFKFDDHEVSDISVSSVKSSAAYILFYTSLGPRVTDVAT
Outline: as §1

[9] = biological target: USP9X (UniProt Q93008)
USP9X, sequence (Q93008 whole entry): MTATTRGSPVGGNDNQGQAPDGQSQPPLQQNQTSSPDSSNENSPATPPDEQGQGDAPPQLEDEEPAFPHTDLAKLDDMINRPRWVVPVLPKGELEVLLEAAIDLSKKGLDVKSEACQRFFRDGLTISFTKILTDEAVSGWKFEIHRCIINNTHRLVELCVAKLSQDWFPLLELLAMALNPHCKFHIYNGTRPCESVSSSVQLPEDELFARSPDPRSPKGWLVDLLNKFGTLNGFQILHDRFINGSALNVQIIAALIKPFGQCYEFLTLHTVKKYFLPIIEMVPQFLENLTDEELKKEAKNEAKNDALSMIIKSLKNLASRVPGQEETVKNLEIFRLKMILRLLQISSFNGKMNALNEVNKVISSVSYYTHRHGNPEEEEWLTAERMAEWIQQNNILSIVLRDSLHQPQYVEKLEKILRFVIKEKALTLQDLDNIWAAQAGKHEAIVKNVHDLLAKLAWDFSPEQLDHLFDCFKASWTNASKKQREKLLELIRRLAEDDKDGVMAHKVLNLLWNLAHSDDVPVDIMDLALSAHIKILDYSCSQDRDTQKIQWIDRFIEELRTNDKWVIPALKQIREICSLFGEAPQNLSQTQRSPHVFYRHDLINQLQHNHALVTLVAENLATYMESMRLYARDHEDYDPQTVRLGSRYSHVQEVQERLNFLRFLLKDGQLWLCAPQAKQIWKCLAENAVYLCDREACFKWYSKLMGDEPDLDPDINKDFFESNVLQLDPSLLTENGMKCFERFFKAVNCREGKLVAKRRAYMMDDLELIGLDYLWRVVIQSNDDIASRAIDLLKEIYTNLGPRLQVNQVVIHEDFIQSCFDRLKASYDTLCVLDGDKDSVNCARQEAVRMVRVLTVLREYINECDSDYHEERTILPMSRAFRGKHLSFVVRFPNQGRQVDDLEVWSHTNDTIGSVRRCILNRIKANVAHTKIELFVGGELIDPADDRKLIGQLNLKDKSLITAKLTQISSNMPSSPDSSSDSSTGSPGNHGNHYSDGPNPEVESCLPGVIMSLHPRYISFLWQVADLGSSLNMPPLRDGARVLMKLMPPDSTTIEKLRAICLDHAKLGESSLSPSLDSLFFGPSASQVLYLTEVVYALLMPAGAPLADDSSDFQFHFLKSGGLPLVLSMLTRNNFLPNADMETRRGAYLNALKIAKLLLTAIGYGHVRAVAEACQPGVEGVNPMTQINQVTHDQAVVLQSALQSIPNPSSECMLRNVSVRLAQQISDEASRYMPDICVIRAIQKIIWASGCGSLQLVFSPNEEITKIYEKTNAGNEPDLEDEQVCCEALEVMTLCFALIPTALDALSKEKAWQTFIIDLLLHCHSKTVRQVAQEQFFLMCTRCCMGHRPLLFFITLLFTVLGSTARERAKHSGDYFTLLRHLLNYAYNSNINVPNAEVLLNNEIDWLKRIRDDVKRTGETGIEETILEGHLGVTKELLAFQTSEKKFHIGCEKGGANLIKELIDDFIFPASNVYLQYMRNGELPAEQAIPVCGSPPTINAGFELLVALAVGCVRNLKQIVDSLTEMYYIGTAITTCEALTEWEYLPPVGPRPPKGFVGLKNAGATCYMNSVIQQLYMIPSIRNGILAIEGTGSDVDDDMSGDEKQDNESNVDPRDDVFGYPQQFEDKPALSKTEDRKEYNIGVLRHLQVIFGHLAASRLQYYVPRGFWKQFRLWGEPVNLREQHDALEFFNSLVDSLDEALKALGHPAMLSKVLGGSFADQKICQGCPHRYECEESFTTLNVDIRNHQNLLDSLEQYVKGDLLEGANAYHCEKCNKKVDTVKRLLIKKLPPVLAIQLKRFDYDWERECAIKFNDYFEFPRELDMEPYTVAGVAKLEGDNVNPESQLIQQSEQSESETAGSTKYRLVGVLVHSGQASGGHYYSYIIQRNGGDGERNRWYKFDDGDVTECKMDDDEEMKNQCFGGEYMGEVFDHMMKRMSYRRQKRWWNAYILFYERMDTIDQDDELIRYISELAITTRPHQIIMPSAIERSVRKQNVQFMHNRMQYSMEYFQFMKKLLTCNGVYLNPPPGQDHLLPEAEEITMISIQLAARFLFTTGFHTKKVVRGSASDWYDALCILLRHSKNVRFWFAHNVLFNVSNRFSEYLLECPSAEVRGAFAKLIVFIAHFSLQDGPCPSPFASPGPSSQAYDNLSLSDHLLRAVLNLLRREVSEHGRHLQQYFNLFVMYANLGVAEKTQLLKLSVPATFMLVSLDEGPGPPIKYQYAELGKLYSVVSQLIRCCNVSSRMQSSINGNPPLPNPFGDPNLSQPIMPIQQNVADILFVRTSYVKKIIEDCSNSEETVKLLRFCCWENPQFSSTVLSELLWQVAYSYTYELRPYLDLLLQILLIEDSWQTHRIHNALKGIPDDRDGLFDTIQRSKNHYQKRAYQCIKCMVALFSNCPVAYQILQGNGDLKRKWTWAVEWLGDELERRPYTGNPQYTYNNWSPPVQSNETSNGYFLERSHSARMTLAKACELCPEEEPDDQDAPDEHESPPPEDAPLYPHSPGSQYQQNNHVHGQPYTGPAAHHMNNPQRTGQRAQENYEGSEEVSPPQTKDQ
Outline: as §1

[10] = biological target: UniProt O00487
UniProt O00487, sequence (O00487 whole entry): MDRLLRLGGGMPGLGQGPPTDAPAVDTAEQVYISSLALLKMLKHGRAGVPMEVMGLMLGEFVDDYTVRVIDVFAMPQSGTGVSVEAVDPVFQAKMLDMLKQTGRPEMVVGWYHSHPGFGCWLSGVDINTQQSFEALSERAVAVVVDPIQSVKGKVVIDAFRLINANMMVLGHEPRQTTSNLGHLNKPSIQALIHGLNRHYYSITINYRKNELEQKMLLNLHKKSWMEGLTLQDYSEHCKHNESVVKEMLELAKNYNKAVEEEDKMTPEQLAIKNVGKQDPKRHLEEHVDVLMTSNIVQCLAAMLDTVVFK
Outline: as §1

Measured: log2 ratio of Biotin-Ahx-Ub-VS probe labelling

O=C(CCl)Nc1cc(Cl)ccc1C(=O)O
inactive: [1] -0.11 | [2] 0.0628 | [3] 0.0765 | [4] 0.232 | [5] 0.436 | [6] 0.0975 | [7] 0.19 | [8] -0.256 | [9] -0.165 | [10] -0.0135

N#Cc1ccc(Cl)cc1NC(=O)CCl
inactive: [1] -0.385 | [2] 0.0423 | [3] -0.413 | [4] -0.305 | [5] -0.153 | [6] -0.514 | [7] -0.47 | [8] -0.0467 | [9] -0.0196 | [10] 0.0781

O=C(CCl)N1CCOC(CCc2ccccc2)C1 (stereo not given)
inactive: [1] 0.335 | [2] -0.509 | [3] -1.03 | [4] -0.472 | [5] -0.132 | [6] 0.433 | [7] -0.763 | [8] -0.555 | [9] -0.43 | [10] -0.235
